Experimental findings from PubChem BioAssay (NCI) are described below.

The structures appear in SMILES notation. Compounds without any hit were thinned out: in the full panel of roughly 83,000, 20% have a hit.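 Testing used 96-well plates and a 48-hour single-concentration exposure. Example: -40 means 40% of the starting cells died.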 Values without a mark were called inactive. The source made the active and inactive calls. How the source made its calls: active means growth percent below 10; inactive means the rest.

This test concerns HL-60(TB) leukemia. Put plainly: NCI-60 one-dose screen, 48 h (100 = growth as untreated, 0 = no growth, -100 = all killed). Conditions: 10 µM unless noted.
Turning to `CC[C@@]12C=CCN3CC[C@]4(c5cc(NC(=O)COc6cc(OCC(=O)Nc7cc8c(cc7OC)N(C)[C@H]7[C@@](O)(C(=O)OC)[C@H](OC(C)=O)[C@]9(CC)C=CCN%10CC[C@]87[C@@H]%109)cc7oc(-c8ccccc8)cc(=O)c67)c(OC)cc5N(C)[C@@H]4[C@](O)(C(=O)OC)[C@H]1OC(C)=O)[C@H]32`, the growth is 88.2%. Regarding `CCCCCCCCOC(=O)C(C)OC(=O)OCCOCCOC(=O)OC(C)C(=O)OCCCCCCCC` (centres undefined), the growth was 108%.

As for `COc1cc(-c2nn(-c3cccc(NC(=O)CCN4CCN(C)CC4)c3)cc2-c2ccncc2)ccc1Cl`, the growth was -24.5% (active).

With `CC(=O)O.CC(=O)O.O.[Fe]`, the growth was 114%. Take `c1ccc(COCC[P+](c2ccccc2)(c2ccccc2)c2ccccc2)cc1`: the growth is -52.2% (active).

Take `CN(C)CCOc1ccc2c(c1)C(=O)/C(=C\c1ncc([N+](=O)[O-])n1C)C2`: the growth was -51.8% (active). With `CCOC(=O)c1sc(-c2ccc(OS(=O)(=O)c3ccccc3[N+](=O)[O-])c(C=O)c2)nc1C`, the growth was 73.3%.

In the case of `CCCCCCCCCCCC1=NC(C)(C)CN1C(C)(C)CO`, the growth is 58.3%. Regarding `Cc1ccc(N=C=C(c2ccccc2)c2ccccc2)cc1`, the growth is 18.6%. Under `C=CC(=O)N1CCN(c2cccc(Oc3nccc(Nc4nnc(-c5ccc(Br)cc5)s4)n3)c2)CC1` stands 51.1%; under `C[C@H](NC(=O)[C@@H]1CSSC[C@@H](NC(=O)Cc2nc3ccccc3cc2O)C(=O)NCC(=O)N1C)c1ccccc1`, 32.1%; under `CC1CCCN(CCCCCOc2ccc3oc4ccccc4c(=O)c3c2)C1` (centres undefined), 45.5%. Under `NNc1ncnc2c1ncn2C1OC(CO)C(O)C1O` (centres undefined) stands 34.8%; under `Cc1cccc(NCc2cn(-c3ccc(C(=O)O)cc3)nc2-c2ccc(C(=O)O)cc2)n1`, 101%. As for `COc1ccc(CC2c3cc(OC)c(OC)cc3CC[N+]2(C)CCC(=O)OCCCCCOC(=O)CC[N+]2(C)CCc3cc(OC)c(OC)cc3C2Cc2ccc(OC)c(OC)c2)cc1OC` (centres undefined), the figure is 82.9%; as for `COc1cc(C2CC(=O)Nc3n[nH]c(-c4ccccc4)c32)cc(OC)c1OC` (centres undefined), 39.1%; as for `CCOC(=O)C1(N)CCCCC1`, 110%. On to `Cn1cc(-c2csc(-c3c[nH]c4ccc(F)cc34)n2)c2cccnc21`, for which the growth was 24.5%. As for `C=C(C)[C@@H]1CC[C@]2(C(=O)NC(COC(=O)C(Cl)Cl)(COC(=O)C(Cl)Cl)COC(=O)C(Cl)Cl)CC[C@]3(C)[C@H](CC[C@@H]4[C@@]5(C)CC[C@H](OC(C)=O)C(C)(C)[C@@H]5CC[C@]43C)[C@@H]12`, the figure is 16.7%; as for `COc1cc(/C=C/c2cc(/C=C/c3ccc(O)c(OC)c3)n(-c3ccc(Cl)cc3)c(=O)n2)ccc1O`, 92.6%; as for `COc1cc(/C=C/c2cc(/C=C/c3ccc(O)c(OC)c3)n(C(N)=O)n2)ccc1O`, -25.1% (active). Under `O=C1Nc2ccccc2/C1=C\c1nc(-c2ccccc2)n2ccccc12` stands 85.6%; under `Cn1cc(-c2noc(C(=O)c3cn(C)c4ncc(Br)cc34)n2)c2ccccc21`, 103%. Regarding `CN(C)CCCn1c2c(c3ccncc3c1=O)C(=O)c1ccccc1-2`, the growth was -19.8% (active). For `CCOC(=O)/C(C#N)=C\Nc1ccc2ncnc(Nc3ccc(Cl)cc3Cl)c2c1`, the growth was 108%. Take `COc1ccc(C2[C@@H](c3ccccc3)C(=O)N2c2cc(OC)c(OC)c(OC)c2)cc1F` (some centres undefined): the growth was -50.3% (active). For `CCOC(=O)c1ccc(N2NC(=O)/C(=C/c3ccc([N+](=O)[O-])o3)C2=O)cc1`, the growth was 85.5%. As to `COc1ccc(C2CC(c3cc(OC)c(OC)c(OC)c3)=NN2C(C)=O)cc1OCC(=O)Nc1nc2ccc(C(F)(F)F)cc2s1` (centres undefined), the growth was 79.1%.

Regarding `CC(=O)NC1(C(=O)O)CCCC1`, the growth is 101%. Under `Cn1cc(-c2csc(-c3c[nH]c4ccc(F)cc34)n2)c2cnccc21` stands -59.4% (active); under `CCc1cc(C)cc(O)c1`, 105%; under `C[N+](C)=c1ccc2nc3c(cc(NCCCNc4cc5oc6cc(=[N+](C)C)ccc-6nc5c5ccccc45)c4ccccc43)oc-2c1`, -7.2% (active). For `NC(=S)N/N=C/C(=O)O`, the growth was 87.8%. In the case of `CN(C)[C@@H]1C(=O)C(C(N)=O)=C(O)[C@@]2(O)C(=O)C3=C(O)c4c(O)cc(CN5CCc6ccccc6C5)c(Cl)c4C[C@H]3C[C@@H]12`, the growth is -64.8% (active).
